Settings in all cases: mRNA level, 48 h; actives raise or lower the signal
Read-out in test [1]: Pro-epidermal growth factor (Homo sapiens) (UniProt P01133)
The test is described as follows: LTEA_HepaRG_EGF: Life Technologies and Expression Analysis (LTEA) Assay for Epidermal growth factor (EGF) using HepaRG (AID 2283489). The gist of the method:
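qRT-PCR readout of EGF transcript after 48 h chemical exposure of HepaRG cells; eight concentrations from 100 uM down in half-log steps, duplicate wells, 0.5% DMSO vehicle. Bidirectional curve fitting against DMSO baseline.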

Read-out in test [2]: Early growth response protein 1 (EGR1) transcription factor, EGR1 (gene 1958)
Put plainly: LTEA_HepaRG_EGR1: Life Technologies and Expression Analysis (LTEA) Assay for Early growth response protein 1 (EGR1) transcription factor using HepaRG (AID 2283490). The procedure, abridged: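 Read-out is EGR1 mRNA level by qRT-PCR, normalized to three housekeeping genes and analysed for gain or loss of signal against 0.5% DMSO. Source cells: human HepaRG, treated 48 h at up to 100 uM in half-log dilutions.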

Read-out in test [3]: Ezrin (EZR), EZR (gene 7430)
Put plainly: LTEA_HepaRG_EZR: Life Technologies and Expression Analysis (LTEA) Assay for Ezrin (EZR) using HepaRG (AID 2283491). The procedure, abridged: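 Gain or loss of EZR mRNA is scored relative to 0.5% DMSO in human HepaRG cultures treated 48 h with test chemicals in duplicate, eight half-log concentrations from 100 uM.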

Read-out in test [4]: Cytochrome P450 3A7 (Homo sapiens) (UniProt P24462)
The test is described as follows: LTEA_HepaRG_CYP3A7: Life Technologies and Expression Analysis (LTEA) Assay for CYP3A7 using HepaRG (AID 2283492). The gist of the method: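 CYP3A7 transcript levels were read by TaqMan qRT-PCR on Fluidigm arrays after 48 h chemical exposure of human HepaRG cells, with housekeeping-gene normalisation. Eight half-log concentrations up to 100 uM in 0.5% DMSO were tested in duplicate.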

Read-out in test [5]: CYP3A5 (gene 1577)
Put plainly: LTEA_HepaRG_CYP3A5: Life Technologies and Expression Analysis (LTEA) Assay for CYP3A5 using HepaRG (AID 2283493). The procedure, abridged: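 HepaRG cells, plated 48 h then in serum-free induction medium, dosed in duplicate for 48 h with eight half-log concentrations up to 100 uM in 0.5% DMSO. Gene mRNA by Fluidigm TaqMan qRT-PCR, normalized to ACTB, GAPDH, POLR2A.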

Read-out in test [6]: Fatty Acid-Binding Protein 1 (FABP1), FABP1 (gene 2168)
Put plainly: LTEA_HepaRG_FABP1: Life Technologies and Expression Analysis (LTEA) Assay for Fatty Acid-Binding Protein 1 (FABP1) using HepaRG (AID 2283494). The gist of the method:
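HepaRG, 48 h post-plating switched to serum-free induction medium, then dosed 48 h (duplicate, 8 pts, ≤100 uM, 0.5% DMSO). RNA → Fluidigm TaqMan qRT-PCR, FABP1 normed to ACTB/GAPDH/POLR2A. Bidirectional curve fit vs DMSO.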

Read-out in test [7]: Cytochrome P450 4A22 (Homo sapiens) (UniProt Q5TCH4)
The test is described as follows: LTEA_HepaRG_CYP4A22: Life Technologies and Expression Analysis (LTEA) Assay for Cytochrome P450 4A22 (CYP4A22) using HepaRG (AID 2283495). The procedure, abridged:
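HepaRG, 48 h post-plating -> serum-free induction medium; dosed 48 h, duplicate, 8 conc. (100 uM top, half-log), 0.5% DMSO. Readout: CYP4A22 mRNA by qRT-PCR, ACTB/GAPDH/POLR2A normalization; gain/loss fit relative to DMSO.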

Read-out in test [8]: Cytochrome P450 7A1 (Homo sapiens) (UniProt P22680)
Put plainly: LTEA_HepaRG_CYP7A1: Life Technologies and Expression Analysis (LTEA) Assay for Cytochrome P450 7A1 (CYP7A1) using HepaRG (AID 2283496). The procedure, abridged: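 HepaRG cells plated 48 h, then switched to serum-free induction medium and exposed in duplicate for 48 h to 8-point half-log series from 100 uM in 0.5% DMSO. CYP7A1 mRNA by qRT-PCR (TaqMan), normalized to ACTB/GAPDH/POLR2A; bidirectional fit versus DMSO.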

Read-out in test [9]: Glutathione S-Transferase (GSTA2), GSTA2 (gene 2939)
The test is described as follows: LTEA_HepaRG_GSTA2: Life Technologies and Expression Analysis (LTEA) Assay for Glutathione S-Transferase (GSTA2) using HepaRG (AID 2283497). The procedure, abridged:
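HepaRG, 48 h dosing, 8-pt half-log CRC from 100 uM, 0.5% DMSO vehicle, n=2; RNA → Fluidigm TaqMan qRT-PCR; GSTA2 vs ACTB/GAPDH/POLR2A; gain/loss fit vs DMSO.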

Read-out in test [10]: Glutamate-cysteine ligase catalytic (GCLC), GCLC (gene 2729)
The test is described as follows: LTEA_HepaRG_GCLC: Life Technologies and Expression Analysis (LTEA) Assay for Glutamate-cysteine ligase catalytic (GCLC) using HepaRG (AID 2283498). The gist of the method:
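Read-out is GCLC transcript level by Fluidigm-based TaqMan qRT-PCR, normalized to three housekeeping genes and fitted in both directions relative to 0.5% DMSO. Human HepaRG cells received chemicals for 48 h, up to 100 uM.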

Activity calls are given as the source filed them. The calls were made as follows: active = hit-call score of the fitted dose curve at least 0.9, where 1 is the maximum; inactive = score below 0.9.

Cytochrome P450 3A7 (Homo sapiens), sequence (P24462 whole entry, looked up): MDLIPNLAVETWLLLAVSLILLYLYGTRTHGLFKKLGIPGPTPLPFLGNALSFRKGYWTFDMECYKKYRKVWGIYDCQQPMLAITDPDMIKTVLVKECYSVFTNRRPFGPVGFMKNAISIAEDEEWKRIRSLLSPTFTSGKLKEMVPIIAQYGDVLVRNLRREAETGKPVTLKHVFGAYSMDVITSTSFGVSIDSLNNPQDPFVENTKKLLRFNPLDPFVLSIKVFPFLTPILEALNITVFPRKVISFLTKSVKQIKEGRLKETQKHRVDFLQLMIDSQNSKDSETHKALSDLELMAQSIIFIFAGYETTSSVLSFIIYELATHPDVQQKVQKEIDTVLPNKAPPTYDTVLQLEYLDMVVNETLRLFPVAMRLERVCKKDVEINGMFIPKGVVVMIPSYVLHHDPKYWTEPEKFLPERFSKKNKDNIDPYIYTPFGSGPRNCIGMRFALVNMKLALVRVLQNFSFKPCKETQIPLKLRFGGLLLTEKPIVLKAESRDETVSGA

`O=C(O)C(Cl)Cl`: the call in test [1], in test [2], in test [3], in [4], in test [5] and in [6] was inactive. Besides, the outcome in [7], in [8], in test [9] and in test [10] was inactive.
`CSC(C)(C)C=NO`: the molecule was classed as inactive in [1], in [2], in test [3], in test [4], in test [5] and in test [6]. For the same molecule, the molecule was classed as inactive in [7], in test [8], in test [9] and in test [10].
With `CCOS(=O)(=O)OCC`, the molecule was called inactive in test [1], in test [2], in [3], in [4], in [5] and in test [6]. Further, the molecule was called inactive in test [7], in test [8], in [9] and in test [10].
Consider `O=[N+]([O-])c1ccc(Cl)c(Cl)c1`, for which the outcome in [1], in test [2], in test [3], in test [4], in test [5] and in test [6] was inactive. In addition, the molecule was classed as inactive in [7], in test [8], in [9] and in test [10].
As to `Cc1ccc([N+](=O)[O-])cc1C`, the outcome in test [1], in [2], in [3], in test [4], in test [5] and in [6] was inactive. Also, the call in [7], in test [8], in [9] and in [10] was inactive.
Take `ClC1=C(Cl)C2(Cl)C3C(Cl)C(Cl)CC3C1(Cl)C2(Cl)Cl` (configuration not stated): the AC50 was 18.4 µM (active) in test [1], 12.5 µM (active) in test [6], 26.2 µM (active) in test [7] and 10.4 µM (active) in test [8]. Further, the call in test [2], in [3], in test [4], in [5], in test [9] and in [10] was inactive.
Take `CCOC(=O)c1ccccc1C(=O)OCC`: the molecule was called inactive in test [1], in test [2], in test [3], in test [4], in [5] and in [6]. Also, the molecule was classed as inactive in test [7], in [8], in [9] and in test [10].
In the case of `Cc1cccc(N)c1`, the molecule was classed as inactive in test [2], in test [3], in test [4], in [5], in test [6] and in test [9]. For the same molecule, in [10], the result was inactive.
For `CC(C)(C)OOC(C)(C)C`, the molecule was classed as inactive in [1], in test [2], in test [3], in test [4], in test [5] and in [6]. In addition, the molecule was classed as inactive in [7], in test [8], in test [9] and in [10].
In the case of `COCCOCCO`, the result in test [1], in test [2], in test [3], in test [5], in test [6] and in [7] was inactive. Also, the molecule was classed as inactive in test [8], in test [9] and in [10].
Turning to `CCCCc1ccccc1`, the molecule was classed as inactive in [1], in test [2], in test [3], in test [4], in [5] and in [6]. In addition, the molecule was called inactive in test [7], in test [8], in test [9] and in test [10].
Regarding `OCC1CO1` (configuration not stated), the molecule was classed as inactive in [1], in test [2], in [3], in test [4], in test [5] and in test [6]. Moreover, the molecule was classed as inactive in test [7], in test [8], in [9] and in test [10].
With `O=P(Oc1ccccc1)(Oc1ccccc1)Oc1ccccc1`, the call in test [1], in test [2], in test [3], in test [6], in test [7] and in test [8] was inactive. Further, the molecule was classed as inactive in [9]. Moreover, the AC50 in test [4] is 12.6 µM (active); in test [10], 74.9 µM (active).
For the molecule `O=P1(N(CCCl)CCCl)NCCCO1` (configuration not stated), the call in test [1], in test [2], in [3], in test [4], in [5] and in test [6] was inactive. Moreover, the molecule was called inactive in test [7], in test [8], in test [9] and in [10].
For `CCOP(=S)(Oc1ccc([N+](=O)[O-])cc1)c1ccccc1` (configuration not stated), the concentration at half-maximal activity (AC50) in test [1] is 21.4 µM (active); in [4], 2.87 µM (active); in test [6], 12.7 µM (active). Besides, the outcome in [2], in test [3], in test [7], in [8] and in test [9] was inactive.
As to `O=[N+]([O-])c1ccccc1`, the call in test [2], in test [3], in test [4], in test [5], in test [6] and in test [9] was inactive. The outcome in test [10] was inactive.
As for `CC(Cl)(Cl)C(=O)O`, the molecule was called inactive in [1], in [2], in test [3], in [4], in test [5] and in test [6]. In addition, the call in [7], in [8], in test [9] and in test [10] was inactive.
Regarding `ClC(Cl)(Cl)c1ccccc1`, the molecule was called inactive in test [1], in [2], in test [3], in [4], in [5] and in test [6]. The molecule was classed as inactive in test [7], in test [8], in [9] and in test [10].
Turning to `CCOc1ccc(C(C)(C)COCc2cccc(Oc3ccccc3)c2)cc1`, the half-maximal activity concentration (AC50) in test [1] is 15 µM (active); in test [4] it was 1.64 µM (active); in [8] it was 26.8 µM (active). Also, the call in test [2], in test [3], in [5], in test [6], in test [7] and in [9] was inactive. In addition, the result in [10] was inactive.
`Nc1ccc2ccccc2c1`: the molecule was called inactive in test [1], in test [2], in test [3], in test [4], in test [5] and in [7]. Moreover, the result in [8], in test [9] and in [10] was inactive. The AC50 in test [6] is 18.9 µM (active).
As to `Cc1ccc(O)cc1C`, the molecule was classed as inactive in test [1], in test [2], in [3], in test [6], in test [9] and in test [10].
Turning to `CC(C)(C)c1ccc(O)cc1`, the call in test [1], in test [2], in test [3], in [6], in test [9] and in [10] was inactive.

The AC50 is the concentration at which the activity in the assay is half-maximal.

For the origin of these results see PubChem BioAssay (EPA / NIEHS).
